Laboratory results taken from PubChem BioAssay (EPA / NIEHS).
Active and inactive are the calls of the source. The calls were made as follows: active = hit-call score of the fitted dose curve at least 0.9, where 1 is the maximum; inactive = score below 0.9.

Tests used:
[1] = read-out: Monokine induced gamma interferon (MIG), CXCL9 (gene 4283); assay: BSK_hDFCGF_MIG: BioMAP Diversity Plus: hDFCGF Assay for Monokine induced gamma interferon (MIG) Biomarker Activity (AID 2283063); settings: primary human foreskin fibroblasts; actives raise or lower the signal
How it was run: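 Endpoint derived by bidirectional fitting relative to DMSO; MIG quantified via ELISA in primary human foreskin fibroblasts harvested 24 h after dosing.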

[2] = read-out: Matrix Metallopeptidase 1 (MMP1), MMP1 (gene 4312); assay: BSK_hDFCGF_MMP1: BioMAP Diversity Plus: hDFCGF Assay for Matrix Metallopeptidase 1 (MMP1) Biomarker Activity (AID 2283064); settings: primary human foreskin fibroblasts; actives raise or lower the signal
How it was run: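 MMP1 levels quantified by ELISA 24 h after dosing human dermal fibroblast cultures, with parallel SRB total-protein staining for overt cytotoxicity. Data fitted in both directions against DMSO baseline.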

[3] = read-out: Vascular cell adhesion molecule 1 (VCAM1), VCAM1 (gene 7412); assay: BSK_hDFCGF_VCAM1: BioMAP Diversity Plus: hDFCGF Assay for Vascular cell adhesion molecule 1 (VCAM1) Biomarker Activity (AID 2283065); settings: primary human foreskin fibroblasts; actives raise or lower the signal;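 as to AC50: VCAM-1 protein level quantified by ELISA after 24 h chemical exposure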
How it was run: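 Measured after 24 h chemical treatment of primary human skin fibroblasts, VCAM-1 was detected by ELISA and concentration-response analysed in both directions versus DMSO vehicle.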

[4] = read-out: Plasminogen activator inhibitor-1 (PAI1), SERPINE1 (gene 5054); assay: BSK_hDFCGF_PAI1: BioMAP Diversity Plus: hDFCGF Assay for Plasminogen activator inhibitor-1 (PAI1) Biomarker Activity (AID 2283066); settings: primary human foreskin fibroblasts; actives raise or lower the signal
How it was run: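 PAI-1 levels in human dermal foreskin fibroblasts were quantified by ELISA 24 h after dosing, with gain or loss analysed against DMSO. Overt cytotoxicity was checked by sulforhodamine B total-protein staining in parallel cultures.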

[5] = read-out: Intercellular Adhesion Molecule 1 (ICAM1), ICAM1 (gene 3383); assay: BSK_KF3CT_ICAM1: BioMAP Diversity Plus: KF3CT Assay for Intercellular Adhesion Molecule 1 (ICAM1) Biomarker Activity (AID 2283067); settings: primary human keratinocytes with fibroblasts; actives raise or lower the signal
How it was run: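 Bidirectional curve fitting against a DMSO baseline was applied to ICAM-1 ELISA signal from primary human skin co-cultures harvested 24 h after treatment, with SRB staining of parallel wells for overt cytotoxicity.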

[6] = read-out: Interferon-gamma inducible Protein 10 (IP10), CXCL10 (gene 3627); assay: BSK_KF3CT_IP10: BioMAP Diversity Plus: KF3CT Assay for Interferon-gamma inducible Protein 10 (IP10) Biomarker Activity (AID 2283068); settings: primary human keratinocytes with fibroblasts; actives raise or lower the signal
How it was run: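 Signal is secreted/surface IP-10 by ELISA in a human primary skin co-culture of keratinocytes and foreskin fibroblasts, taken 24 h post-dosing; DMSO served as negative control.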

[7] = BSK_KF3CT_SRB: Viability Assessment in the BioMAP Diversity Plus: KF3CT Assay (AID 2283069); settings: primary human keratinocytes with fibroblasts;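 also: read 24 h after compound addition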
How it was run: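 Cytotoxicity was gauged by SRB staining (0.1% SRB, 10% TCA fixation, 560 nm) of parallel cultures at 24 h. The cells were primary human skin keratinocytes co-cultured with fibroblasts, and activity was fitted in both directions against DMSO.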

[8] = read-out: Interleukin-1 alpha (IL1a), IL1A (gene 3552); assay: BSK_KF3CT_IL1a: BioMAP Diversity Plus: KF3CT Assay for Interleukin-1 alpha (IL1a) Biomarker Activity (AID 2283070); settings: primary human keratinocytes with fibroblasts; actives raise or lower the signal
How it was run: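 IL-1a was detected by ELISA 24 h after chemical treatment of a co-culture of human skin keratinocytes and foreskin fibroblasts. Gain or loss of signal was fitted against the DMSO baseline.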

[9] = read-out: TIMP metallopeptidase inhibitor 2 (TIMP2), TIMP2 (gene 7077); assay: BSK_KF3CT_TIMP2: BioMAP Diversity Plus: KF3CT Assay for TIMP metallopeptidase inhibitor 2 (TIMP2) Biomarker Activity (AID 2283071); settings: primary human keratinocytes with fibroblasts; actives raise or lower the signal
How it was run: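 TIMP-2 measured by ELISA at 24 h in human keratinocyte/fibroblast primary co-cultures exposed to chemicals. Both increases and decreases were fitted against DMSO. Parallel cultures were stained with SRB for total protein as an overt-cytotoxicity check.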

[10] = read-out: Transforming growth factor beta 1 (TGFb1), TGFB1 (gene 7040); assay: BSK_KF3CT_TGFb1: BioMAP Diversity Plus: KF3CT Assay for Transforming growth factor beta 1 (TGFb1) Biomarker Activity (AID 2283072); settings: primary human keratinocytes with fibroblasts; actives raise or lower the signal
How it was run: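 ELISA quantifies TGF-b1 at 24 h post-dose in a primary human skin co-culture of keratinocytes and fibroblasts, with gain or loss judged against DMSO. Parallel SRB total-protein staining flags overt cytotoxicity.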

[11] = read-out: C-C motif chemokine 2 (Homo sapiens) (UniProt P13500); assay: BSK_KF3CT_MCP1: BioMAP Diversity Plus: KF3CT Assay for Monocyte Chemoattractant Protein 1 (MCP1/CCL2) Biomarker Activity (AID 2283073); settings: primary human keratinocytes with fibroblasts; actives raise or lower the signal
How it was run: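 Biomarker MCP-1 is measured by ELISA in primary human keratinocytes co-cultured with foreskin fibroblasts, 24 h after chemical treatment; DMSO serves as the negative control and activity baseline.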

[12] = read-out: Matrix Metallopeptidase 9 (MMP9), MMP9 (gene 4318); assay: BSK_KF3CT_MMP9: BioMAP Diversity Plus: KF3CT Assay for Matrix Metallopeptidase 9 (MMP9) Biomarker Activity (AID 2283074); settings: primary human keratinocytes with fibroblasts; actives raise or lower the signal;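 as to AC50: MMP9 protein level quantified by ELISA in the co-culture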
How it was run: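 MMP-9 quantified by ELISA after 24 h chemical treatment of primary human skin keratinocyte/fibroblast co-cultures; gain or loss fitted against DMSO, with parallel SRB staining (0.1% SRB, 560 nm) for overt cytotoxicity.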

[13] = read-out: urokinase plasminogen activator (uPA), PLAU (gene 5328); assay: BSK_KF3CT_uPA: BioMAP Diversity Plus: KF3CT Assay for urokinase plasminogen activator (uPA) Biomarker Activity (AID 2283075); settings: primary human keratinocytes with fibroblasts; actives raise or lower the signal
How it was run: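 ELISA read-out of uPA 24 h after dosing human skin keratinocytes co-cultured with foreskin fibroblasts. Signal change fitted both ways relative to DMSO; sulforhodamine B on parallel cultures marks overt cytotoxicity.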

[14] = read-out: CD40, CD40 (gene 958); assay: BSK_LPS_CD40: BioMAP Diversity Plus: LPS Assay for CD40 Biomarker Activity (AID 2283076); settings: primary human HUVEC with PBMC; actives raise or lower the signal
How it was run: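 Using a multiplexed primary human co-culture (umbilical vein endothelium plus PBMC), CD40 was read by ELISA 24 h after dosing, with cytotoxicity tracked by sulforhodamine B staining of parallel cultures and activity fitted bidirectionally versus DMSO.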

[15] = read-out: E-selectin (Homo sapiens) (UniProt P16581); assay: BSK_LPS_Eselectin: BioMAP Diversity Plus: LPS Assay for Eselectin Biomarker Activity (AID 2283077); settings: primary human HUVEC with PBMC; actives raise or lower the signal
How it was run: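 Dose chemical onto LPS-driven HUVEC/PBMC co-culture; after 24 h, run ELISA for E-selectin; fit up- and down-going responses relative to DMSO control.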

[16] = read-out: Interleukin-8 (IL8), CXCL8 (gene 3576); assay: BSK_LPS_IL8: BioMAP Diversity Plus: LPS Assay for Interleukin-8 (IL8) Biomarker Activity (AID 2283078); settings: primary human HUVEC with PBMC; actives raise or lower the signal
How it was run: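 In this LPS system, chemical-treated human umbilical vein endothelium/PBMC co-cultures were harvested at 24 h for IL-8 ELISA.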

[17] = BSK_LPS_SRB: Viability Assessment in the BioMAP Diversity Plus: LPS Assay (AID 2283079); settings: primary human HUVEC with PBMC;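 also: total protein by sulforhodamine B absorbance as a cytotoxicity measure; measured one day after compound addition; fitted in both directions against DMSO so loss or gain of signal counts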
How it was run: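 Cytotoxicity endpoint in human endothelial–PBMC co-culture: 24 h exposure, then SRB (0.1%) staining, 560 nm read.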

[18] = read-out: Interleukin-1 alpha (IL1a), IL1A (gene 3552); assay: BSK_LPS_IL1a: BioMAP Diversity Plus: LPS Assay for Interleukin-1 alpha (IL1a) Biomarker Activity (AID 2283080); settings: primary human HUVEC with PBMC; actives raise or lower the signal
How it was run: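 Primary human HUVEC and PBMC co-culture stimulated with LPS is dosed and harvested at 24 h. Both increases and decreases in ELISA-measured IL-1a are scored relative to DMSO.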

[19] = read-out: Monocyte Chemoattractant Protein-1 (MCP1), CCL2 (gene 6347); assay: BSK_LPS_MCP1: BioMAP Diversity Plus: LPS Assay for Monocyte Chemoattractant Protein-1 (MCP1) Biomarker Activity (AID 2283081); settings: primary human HUVEC with PBMC; actives raise or lower the signal;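 as to AC50: secreted MCP-1 protein quantified by ELISA in culture supernatant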
How it was run: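 Values derive from bidirectional fitting against DMSO of ELISA-measured MCP-1 in a human primary endothelial and mononuclear cell co-culture, 24 h after chemical addition under LPS activation.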

[20] = BSK_LPS_PGE2: BioMAP Diversity Plus: LPS Assay for Prostaglandin E2 (PGE2) Biomarker Activity (AID 2283082); settings: primary human HUVEC with PBMC; actives raise or lower the signal;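 as to AC50: secreted prostaglandin E2 measured by ELISA in LPS-stimulated co-culture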
How it was run: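 PGE2 release measured by ELISA in an LPS-activated co-culture of human umbilical vein endothelial cells and peripheral blood mononuclear cells, read at 24 h post-dosing. DMSO served as baseline for bidirectional curve fitting.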

Measured: AC50

E-selectin (Homo sapiens), sequence (P16581 whole entry, looked up): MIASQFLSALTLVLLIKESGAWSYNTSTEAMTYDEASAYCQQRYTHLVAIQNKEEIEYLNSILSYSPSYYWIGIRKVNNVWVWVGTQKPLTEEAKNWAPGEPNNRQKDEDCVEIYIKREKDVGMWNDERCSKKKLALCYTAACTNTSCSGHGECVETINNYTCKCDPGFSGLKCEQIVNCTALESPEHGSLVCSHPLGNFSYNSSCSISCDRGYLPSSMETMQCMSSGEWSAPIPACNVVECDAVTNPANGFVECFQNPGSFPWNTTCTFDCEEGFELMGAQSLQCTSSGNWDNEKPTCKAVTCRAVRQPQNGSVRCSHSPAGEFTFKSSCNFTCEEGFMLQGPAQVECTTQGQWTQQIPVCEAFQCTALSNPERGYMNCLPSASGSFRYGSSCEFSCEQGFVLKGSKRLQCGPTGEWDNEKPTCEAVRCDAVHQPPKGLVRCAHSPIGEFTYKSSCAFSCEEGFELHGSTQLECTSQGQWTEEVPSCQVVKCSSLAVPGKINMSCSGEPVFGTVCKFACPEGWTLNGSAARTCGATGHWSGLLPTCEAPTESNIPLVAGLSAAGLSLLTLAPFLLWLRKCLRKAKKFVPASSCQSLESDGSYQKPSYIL

C1N2CN3CN1CN(C2)C3
inactive: all assays above

C=CCCCCCCCCC(=O)O
active: [20] 8.17 µM
inactive: all other assays above

CCc1cc(SCc2sc(-c3ccc(C(F)(F)F)cc3)nc2CN2CCN(c3ccc(OC)cc3)CC2)ccc1OCC(=O)O
active: [1] 3.38 µM | [2] 1.8 µM | [3] 3.57 µM | [4] 3.17 µM | [5] 7.27 µM | [6] 3.58 µM | [7] 3.42 µM | [8] 7.25 µM | [9] 7.31 µM | [10] 4.39 µM | [11] 4.26 µM | [12] 4.08 µM | [13] 5.22 µM | [14] 6.6 µM | [15] 14.8 µM | [16] 33.6 µM | [17] 13.4 µM | [19] 12.3 µM | [20] 20 µM

COC(=O)c1c(Cl)c(Cl)c(C(=O)OC)c(Cl)c1Cl
active: [14] 11.4 µM
inactive: all other assays above

CCCCCCCCO
inactive: all assays above

CC(C)CCCCCCCOC(=O)CCCCC(=O)OCCCCCCCC(C)C
inactive: all assays above

CC1(C)C(=O)N(Br)C(=O)N1Br
not listed: [18]
inactive: all other assays above

Cn1c(=O)c2c(ncn2C)n(C)c1=O
not listed: [18]
inactive: all other assays above

Cc1ccc(S(=O)(=O)O)cc1C
inactive: all assays above

CC(=O)OCCC(C)C
not listed: [18]
inactive: all other assays above

CCOC(=O)CC(CC(=O)OCC)(OC(C)=O)C(=O)OCC
not listed: [8]
inactive: all other assays above

Nc1ccc(Nc2ccccc2)cc1
active: [3] 5.54 µM | [12] 3.97 µM | [14] 3.97 µM | [15] 12.9 µM | [16] 11.2 µM | [19] 8.02 µM | [20] 1.44 µM
not listed: [18]
inactive: all other assays above

O=C(O)c1cccc(Oc2ccccc2)c1
inactive: all assays above
